# Measured values reported in article PMC7862700, “An all-to-all approach to the identification of sequence-specific readers for epigenetic DNA modifications on cytosine”.
# Tests used:
# Experiment in all cases: DAPPL (digital affinity profiling via proximity ligation, sequencing); 10 mM Tris-HCl pH 7.5, 50 mM NaCl, 1 mM DTT, 4% glycerol, room temperature, 30 min; GST-TFs on glutathione beads, 16-mer random dsDNA library, 0.1% formaldehyde crosslink after washing; high values mean tight binding
# Conditions in all cases: protein: recombinant; tags: N-terminal GST; dsDNA, one strand shown
# [1] = biological target: T1, ERG (Homo sapiens, UniProt P11308 1-479)
# T1 sequence: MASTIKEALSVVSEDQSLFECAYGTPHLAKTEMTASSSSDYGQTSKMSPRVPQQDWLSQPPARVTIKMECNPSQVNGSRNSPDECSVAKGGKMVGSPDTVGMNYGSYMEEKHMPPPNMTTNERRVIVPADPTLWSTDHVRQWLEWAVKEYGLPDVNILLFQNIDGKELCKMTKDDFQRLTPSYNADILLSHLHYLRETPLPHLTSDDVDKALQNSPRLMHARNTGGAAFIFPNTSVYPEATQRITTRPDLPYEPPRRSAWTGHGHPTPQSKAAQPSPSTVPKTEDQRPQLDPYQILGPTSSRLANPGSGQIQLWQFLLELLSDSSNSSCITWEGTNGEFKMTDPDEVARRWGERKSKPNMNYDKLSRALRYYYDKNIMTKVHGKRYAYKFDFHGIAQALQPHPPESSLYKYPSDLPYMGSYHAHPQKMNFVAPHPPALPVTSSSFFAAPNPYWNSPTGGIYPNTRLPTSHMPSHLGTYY
# Outline: (§1)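 The binding signal reported is, for every hexamer, its read frequency for a factor over its read frequency for the tag-only sample. Reads came from pools of yeast-expressed, GST-fused human transcription factors on glutathione beads, barcoded with DNA and mixed with that sample, which were incubated with 200 nmole of a random double-stranded 16-mer DNA library in Tris/NaCl/DTT/glycerol buffer at room temperature for 30 min. After washing, the pools were crosslinked with 0.1% formaldehyde, proximity-ligated with BsaI/T4 ligase for 1 h at 37 °C, PCR-amplified and sequenced on an Illumina NextSeq500.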
# [2] = biological target: T2, ELK4 (Homo sapiens, UniProt P28324-2 1-405)
# T2 sequence: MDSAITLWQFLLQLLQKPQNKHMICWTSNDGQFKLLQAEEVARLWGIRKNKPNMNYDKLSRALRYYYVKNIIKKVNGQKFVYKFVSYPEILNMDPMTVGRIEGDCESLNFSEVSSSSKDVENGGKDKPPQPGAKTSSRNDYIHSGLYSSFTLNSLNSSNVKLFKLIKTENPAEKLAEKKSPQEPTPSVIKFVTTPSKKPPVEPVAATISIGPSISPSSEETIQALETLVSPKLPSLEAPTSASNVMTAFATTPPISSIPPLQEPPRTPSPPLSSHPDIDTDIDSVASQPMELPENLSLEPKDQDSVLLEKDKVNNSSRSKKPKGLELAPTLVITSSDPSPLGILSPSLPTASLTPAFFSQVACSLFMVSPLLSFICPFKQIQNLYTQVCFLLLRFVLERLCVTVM
# Outline: as §1
# [3] = biological target: T3, ETV3L (Homo sapiens, UniProt Q6ZN32 1-361)
# T3 sequence: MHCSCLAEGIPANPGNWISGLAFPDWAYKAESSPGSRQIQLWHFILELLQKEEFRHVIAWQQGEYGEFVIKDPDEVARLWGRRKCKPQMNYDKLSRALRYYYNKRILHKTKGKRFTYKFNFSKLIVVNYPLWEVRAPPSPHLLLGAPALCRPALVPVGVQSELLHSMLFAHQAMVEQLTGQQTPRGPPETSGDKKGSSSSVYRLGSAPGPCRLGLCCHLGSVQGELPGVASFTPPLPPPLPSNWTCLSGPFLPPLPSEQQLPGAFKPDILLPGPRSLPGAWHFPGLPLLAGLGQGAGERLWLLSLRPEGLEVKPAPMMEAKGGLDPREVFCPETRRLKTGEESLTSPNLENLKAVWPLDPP
# Outline: as §1
# [4] = biological target: T4, ETV7 (Homo sapiens, UniProt Q9Y603 1-341)
# T4 sequence: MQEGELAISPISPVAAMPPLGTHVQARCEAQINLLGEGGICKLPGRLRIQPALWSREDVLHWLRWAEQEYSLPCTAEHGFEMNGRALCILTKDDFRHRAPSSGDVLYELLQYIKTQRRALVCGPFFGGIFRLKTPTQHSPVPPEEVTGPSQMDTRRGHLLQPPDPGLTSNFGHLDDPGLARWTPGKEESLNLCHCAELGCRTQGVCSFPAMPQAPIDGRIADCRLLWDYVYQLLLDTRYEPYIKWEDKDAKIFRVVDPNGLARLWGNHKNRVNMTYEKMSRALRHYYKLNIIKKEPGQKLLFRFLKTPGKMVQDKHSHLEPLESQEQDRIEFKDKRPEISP
# Outline: as §1
# [5] = biological target: T5, ELK1 (Homo sapiens, UniProt P19419 1-428)
# T5 sequence: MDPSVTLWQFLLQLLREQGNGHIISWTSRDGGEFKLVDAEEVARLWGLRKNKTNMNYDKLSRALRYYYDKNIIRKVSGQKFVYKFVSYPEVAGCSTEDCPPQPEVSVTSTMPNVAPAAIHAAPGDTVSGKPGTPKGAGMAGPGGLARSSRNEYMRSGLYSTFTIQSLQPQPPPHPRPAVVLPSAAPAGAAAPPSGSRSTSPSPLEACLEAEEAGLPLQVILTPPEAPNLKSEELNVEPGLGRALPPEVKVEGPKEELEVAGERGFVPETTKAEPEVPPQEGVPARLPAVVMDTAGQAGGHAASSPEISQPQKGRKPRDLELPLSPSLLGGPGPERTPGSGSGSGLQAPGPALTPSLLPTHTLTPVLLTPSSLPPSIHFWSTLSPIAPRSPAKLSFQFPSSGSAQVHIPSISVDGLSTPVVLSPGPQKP
# Outline: as §1
# [6] = biological target: SPIB (Homo sapiens, UniProt Q01892 1-262)
# Sequence of SPIB (Q01892 whole entry): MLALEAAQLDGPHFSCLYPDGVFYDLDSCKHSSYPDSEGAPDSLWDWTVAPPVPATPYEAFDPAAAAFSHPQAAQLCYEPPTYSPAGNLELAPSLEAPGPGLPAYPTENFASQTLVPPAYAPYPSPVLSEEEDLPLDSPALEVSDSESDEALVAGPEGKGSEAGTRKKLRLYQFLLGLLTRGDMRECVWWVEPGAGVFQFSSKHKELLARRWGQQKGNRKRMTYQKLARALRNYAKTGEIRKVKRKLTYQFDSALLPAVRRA
# Outline: as §1
# [7] = biological target: T6, SPDEF (Homo sapiens, UniProt O95238 1-335)
# T6 sequence: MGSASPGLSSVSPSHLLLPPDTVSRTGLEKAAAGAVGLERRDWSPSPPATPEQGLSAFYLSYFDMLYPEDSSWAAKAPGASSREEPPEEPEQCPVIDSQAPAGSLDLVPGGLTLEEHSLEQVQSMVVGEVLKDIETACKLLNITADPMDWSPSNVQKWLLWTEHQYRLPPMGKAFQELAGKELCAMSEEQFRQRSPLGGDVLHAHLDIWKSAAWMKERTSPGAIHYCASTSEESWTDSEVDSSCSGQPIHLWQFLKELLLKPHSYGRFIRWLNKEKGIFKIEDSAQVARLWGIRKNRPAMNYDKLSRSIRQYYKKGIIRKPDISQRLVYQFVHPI
# Outline: as §1
# [8] = biological target: T7, ELF5 (Homo sapiens, UniProt Q9UKW6-2 1-255)
# T7 sequence: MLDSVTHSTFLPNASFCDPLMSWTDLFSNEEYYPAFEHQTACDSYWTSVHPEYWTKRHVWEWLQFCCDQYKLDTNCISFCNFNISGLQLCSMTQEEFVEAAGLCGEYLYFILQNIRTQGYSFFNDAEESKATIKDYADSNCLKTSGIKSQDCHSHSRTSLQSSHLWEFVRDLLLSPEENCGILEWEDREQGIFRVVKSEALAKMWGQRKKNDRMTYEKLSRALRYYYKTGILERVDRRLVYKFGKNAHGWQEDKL
# Outline: as §1
# [9] = biological target: T8, ELK3 (Homo sapiens, UniProt P41970 1-407)
# T8 sequence: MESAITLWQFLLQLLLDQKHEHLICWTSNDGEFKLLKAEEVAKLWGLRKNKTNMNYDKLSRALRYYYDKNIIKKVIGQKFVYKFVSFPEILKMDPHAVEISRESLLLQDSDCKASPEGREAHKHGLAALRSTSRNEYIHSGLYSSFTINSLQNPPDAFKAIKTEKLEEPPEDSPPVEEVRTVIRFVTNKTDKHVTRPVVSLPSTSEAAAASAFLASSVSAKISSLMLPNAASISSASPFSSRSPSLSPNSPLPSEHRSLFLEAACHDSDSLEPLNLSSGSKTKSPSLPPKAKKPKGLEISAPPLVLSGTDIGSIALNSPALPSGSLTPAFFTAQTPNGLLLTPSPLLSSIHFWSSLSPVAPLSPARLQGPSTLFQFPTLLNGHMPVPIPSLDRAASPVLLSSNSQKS
# Outline: as §1
# [10] = biological target: CRX (Homo sapiens, UniProt O43186 1-299)
# Sequence of CRX (O43186 whole entry): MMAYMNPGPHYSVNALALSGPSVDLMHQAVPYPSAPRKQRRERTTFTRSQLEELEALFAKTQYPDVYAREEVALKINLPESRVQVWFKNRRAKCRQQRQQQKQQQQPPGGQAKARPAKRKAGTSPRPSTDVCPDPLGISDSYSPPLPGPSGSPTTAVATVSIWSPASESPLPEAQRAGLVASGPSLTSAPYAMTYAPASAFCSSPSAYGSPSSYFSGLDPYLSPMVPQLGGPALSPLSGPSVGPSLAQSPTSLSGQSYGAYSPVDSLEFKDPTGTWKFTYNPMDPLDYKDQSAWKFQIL
# Outline: as §1
# [11] = biological target: T9, ETS2 (Homo sapiens, UniProt P15036 1-469)
# T9 sequence: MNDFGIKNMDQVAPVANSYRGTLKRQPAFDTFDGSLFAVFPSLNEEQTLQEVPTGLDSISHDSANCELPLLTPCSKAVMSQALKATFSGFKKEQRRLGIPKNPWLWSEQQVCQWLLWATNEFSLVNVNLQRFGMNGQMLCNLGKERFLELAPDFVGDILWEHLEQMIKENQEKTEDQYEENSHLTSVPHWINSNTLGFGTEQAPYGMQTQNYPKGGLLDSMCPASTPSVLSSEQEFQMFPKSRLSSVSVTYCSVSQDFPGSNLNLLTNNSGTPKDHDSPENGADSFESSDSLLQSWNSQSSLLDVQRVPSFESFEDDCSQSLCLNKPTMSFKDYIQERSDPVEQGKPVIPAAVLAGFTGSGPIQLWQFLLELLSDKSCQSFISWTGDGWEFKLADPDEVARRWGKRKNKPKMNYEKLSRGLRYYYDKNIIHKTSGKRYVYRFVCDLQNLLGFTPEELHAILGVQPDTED
# Outline: as §1
# [12] = biological target: T10, ETV2 (Homo sapiens, UniProt O00321 1-342)
# T10 sequence: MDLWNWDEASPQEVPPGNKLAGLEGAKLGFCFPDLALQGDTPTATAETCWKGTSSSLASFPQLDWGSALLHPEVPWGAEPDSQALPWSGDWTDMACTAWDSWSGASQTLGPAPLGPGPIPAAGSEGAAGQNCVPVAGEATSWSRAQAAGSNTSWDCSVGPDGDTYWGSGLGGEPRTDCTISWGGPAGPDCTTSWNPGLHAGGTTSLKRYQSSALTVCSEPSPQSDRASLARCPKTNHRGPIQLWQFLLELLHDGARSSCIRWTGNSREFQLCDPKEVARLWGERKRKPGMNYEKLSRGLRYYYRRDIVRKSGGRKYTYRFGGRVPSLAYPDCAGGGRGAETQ
# Outline: as §1
# [13] = biological target: T11, ELF3 (Homo sapiens, UniProt P78545 1-371)
# T11 sequence: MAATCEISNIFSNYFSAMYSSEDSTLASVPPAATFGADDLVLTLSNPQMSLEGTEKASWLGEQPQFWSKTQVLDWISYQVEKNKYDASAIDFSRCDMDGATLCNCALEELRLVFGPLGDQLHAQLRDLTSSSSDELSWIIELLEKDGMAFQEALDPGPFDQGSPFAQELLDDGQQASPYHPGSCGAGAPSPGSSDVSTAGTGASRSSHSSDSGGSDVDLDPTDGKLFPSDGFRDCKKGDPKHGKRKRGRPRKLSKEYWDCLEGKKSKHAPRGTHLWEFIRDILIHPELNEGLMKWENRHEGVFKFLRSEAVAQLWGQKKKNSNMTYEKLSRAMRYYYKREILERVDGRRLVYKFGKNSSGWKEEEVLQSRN
# Outline: as §1
# [14] = biological target: T12, ERF (Homo sapiens, UniProt P50548 1-548)
# T12 sequence: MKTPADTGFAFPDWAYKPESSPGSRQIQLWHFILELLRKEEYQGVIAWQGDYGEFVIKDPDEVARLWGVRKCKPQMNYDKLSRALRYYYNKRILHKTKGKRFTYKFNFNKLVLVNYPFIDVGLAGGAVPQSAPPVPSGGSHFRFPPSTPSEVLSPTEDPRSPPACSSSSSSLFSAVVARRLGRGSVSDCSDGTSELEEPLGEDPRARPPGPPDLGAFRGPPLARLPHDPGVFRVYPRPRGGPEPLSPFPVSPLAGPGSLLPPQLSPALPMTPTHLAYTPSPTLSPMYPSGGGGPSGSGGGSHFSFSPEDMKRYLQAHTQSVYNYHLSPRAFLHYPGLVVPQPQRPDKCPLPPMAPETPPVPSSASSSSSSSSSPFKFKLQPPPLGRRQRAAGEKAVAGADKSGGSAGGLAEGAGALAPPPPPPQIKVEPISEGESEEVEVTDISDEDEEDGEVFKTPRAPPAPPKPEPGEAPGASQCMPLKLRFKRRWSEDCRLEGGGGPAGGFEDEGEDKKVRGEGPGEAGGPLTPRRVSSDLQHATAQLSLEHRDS
# Outline: as §1
sequence,measurement,setting,value
GTCATT,binding signal,[1],"1.03 fold enrichment (6-mer frequency, TF over GST control)"
same,binding signal,[2],"1.03 fold enrichment (6-mer frequency, TF over GST control)"
same,binding signal,[3],"1.01 fold enrichment (6-mer frequency, TF over GST control)"
same,binding signal,[4],"1.01 fold enrichment (6-mer frequency, TF over GST control)"
GATCCG,binding signal,[5],"1.01 fold enrichment (6-mer frequency, TF over GST control)"
same,binding signal,[1],"1.04 fold enrichment (6-mer frequency, TF over GST control)"
same,binding signal,[6],"1.05 fold enrichment (6-mer frequency, TF over GST control)"
same,binding signal,[2],"1 fold enrichment (6-mer frequency, TF over GST control)"
same,binding signal,[7],"1.65 fold enrichment (6-mer frequency, TF over GST control)"
same,binding signal,[8],"1.02 fold enrichment (6-mer frequency, TF over GST control)"
AAAGTC,binding signal,[9],"1.08 fold enrichment (6-mer frequency, TF over GST control)"
same,binding signal,[2],"1.08 fold enrichment (6-mer frequency, TF over GST control)"
same,binding signal,[10],"1.01 fold enrichment (6-mer frequency, TF over GST control)"
same,binding signal,[11],"1.03 fold enrichment (6-mer frequency, TF over GST control)"
same,binding signal,[4],"1.05 fold enrichment (6-mer frequency, TF over GST control)"
CAGTAT,binding signal,[9],"1.03 fold enrichment (6-mer frequency, TF over GST control)"
same,binding signal,[2],"1.06 fold enrichment (6-mer frequency, TF over GST control)"
same,binding signal,[12],"1.08 fold enrichment (6-mer frequency, TF over GST control)"
same,binding signal,[13],"1.1 fold enrichment (6-mer frequency, TF over GST control)"
same,binding signal,[14],"1.1 fold enrichment (6-mer frequency, TF over GST control)"
same,binding signal,[3],"1.02 fold enrichment (6-mer frequency, TF over GST control)"
same,binding signal,[11],"1.02 fold enrichment (6-mer frequency, TF over GST control)"
